Data as given in PubChem BioAssay AID1063 (University of Pittsburgh Molecular Library Screening Center, 2008).
Out of some 200,000 compounds screened, about 18,000 (9%) were called active. Only a selection was taken, and actives are over-represented in it overall. A number with no mark means an inactive call. No stated cut-off is given here; in the data, active means inhibition above about 50%; inactive means the rest.

Experiment: Leishmania major promastigote growth inhibition, primary screen (AID 1063);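 further: promastigotes grown with compound for 44 hours at 28 °C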
Conditions: Leishmania major promastigotes, resazurin fluorescence viability; at 10 µM; stronger effect = higher value

Row | SMILES | inhibition
1 | COc1ccc(C2=NN(c3ccccc3)C(c3cccs3)C2)cc1 (centres undefined) | 44.3%
2 | Cc1noc(C)c1S(=O)(=O)N(CC(=O)Nc1ccc2c(c1)OCCO2)c1ccc(C(C)C)cc1 | 55.8% (active)
3 | CCCNC(=O)NC(=O)COC(=O)CC(NC(N)=O)c1ccc(Cl)cc1 (centres undefined) | 56.2% (active)
4 | Cc1cc(NC(=O)CCC(=O)N(c2cccc(F)c2)C(C(=O)NC2CCCC2)c2ccncc2)no1 (centres undefined) | -6.83%
5 | O=[N+]([O-])c1ccc(Sc2n[nH]c(-c3ccco3)n2)nc1 | 4.36%
6 | CSc1nc2nc(-c3cccc(C(F)(F)F)c3)ccn2n1 | -7.55%
7 | COc1ccc(-c2n[nH]c(C)c2-c2ccc(OC)c(OC)c2)c(O)c1 | 4.64%
8 | CC(C)OCCCNc1ncnc2c1[nH]c1ccc(F)cc12 | 36.3%
9 | COc1ccc(CN2CN(C(C)C)CSC2=S)cc1 | 96.4% (active)
10 | Cc1ccc(/C=C(\C#N)C(=O)Nc2cccc3ncccc23)o1 | 55.2% (active)
11 | CCC(=O)/C(=C(/O)c1ccccc1)c1nc2ccccc2[nH]1 | -5.9%
12 | O=C(NN=C1CCC(=NNC(=O)c2cccnc2)CC1)c1cccnc1 | -9.82%
13 | O=C(NCc1nnc(SCC(=O)N2CCC(Cc3ccccc3)CC2)o1)c1ccco1 | 25%
14 | CCOC(=O)N1CCN(C(c2cccnc2)c2ccc3cccnc3c2O)CC1 (centres undefined) | 100% (active)
15 | CCOC(=O)C1(Cc2cccc(OC)c2)CCN(C(C)CC(C)(C)O)CC1 (centres undefined) | -1.48%
16 | COc1cc(/C=N/Nc2ccc(C)cc2)cc(Br)c1O | -20.7%
17 | O=C(CCCN1C(=O)/C(=C/c2ccccc2)SC1=S)Nc1ccc(O)cc1 | 56.3% (active)
18 | Cc1cccc2c1N(CCOc1ccccc1)C(=O)C2=O | 4.82%
19 | CN(C(=O)CSc1nnc(Nc2ccccc2)s1)C1CCS(=O)(=O)C1 (centres undefined) | -3.39%
20 | O=C(NC1CCCCC1)c1cc([N+](=O)[O-])ccc1N1CCOCC1 | -6.49%
21 | CSc1ccccc1NC(=O)CN(C)CC(=O)Nc1cccc(Br)c1 | 18.6%
22 | CCOC(=O)c1c(C)[nH]c(=S)c(C#N)c1-c1ccccc1 | -3.7%

Row | SMILES | inhibition
23 | CN1CCN(C(=O)C2=C[C@H](c3ccc4c(c3)OCO4)C[C@H](OCc3ccc(CO)cc3)O2)CC1 | 5.67%
24 | Cc1ccc(NC(=O)c2ccccn2)cc1S(=O)(=O)N1CCOCC1 | -1.09%
25 | CCN1/C(=C\c2ccc3ccccc3[n+]2CC)Sc2cc(C)ccc21 | 101% (active)
26 | N=c1c2c(-c3ccccc3)c(-c3ccccc3)n(Cc3ccccc3)c2ncn1CCCO | 100% (active)
27 | COC(=O)c1sc2ncccc2c1OCc1ccc(Cl)cc1Cl | -2.34%
28 | Cc1cccc(C)c1NC(=O)Nc1ccccc1-n1ccnc1 | -5.13%
29 | O=C(CCCNS(=O)(=O)c1cccc2nsnc12)NCCN1CCN(c2ccccc2F)CC1 | -3.45%
30 | CCC(CC)NC(=O)CSc1nnc(-c2c[nH]c3ccccc23)o1 | 6.71%
31 | Cn1c(=O)c2c(ncn2CC(=O)N/N=C/c2cn[nH]c2-c2ccc(F)cc2)n(C)c1=O | -7.31%
32 | Cc1cc(C)cc(NC(=S)NCCCN2CCOCC2)c1 | 11.8%
33 | COc1ccc(/C=N/S(=O)(=O)c2ccccc2)cc1OC | 0.14%
34 | COc1ccccc1-n1c(=S)[nH]c2c(sc(=S)n2-c2ccc(C)cc2C)c1=O | -6.57%
35 | O=C(CN1CCN(c2nc(-c3ccccc3)cs2)CC1)NCc1ccc2c(c1)OCO2 | 1.96%
36 | CCOC(=O)NNC(=O)c1ccc(Cl)cc1 | -5.24%
37 | Cc1ccc2oc(=O)c3cnn(CC(=O)N(Cc4ccco4)C4CCCCC4)c3c2c1 | 22.1%
38 | CSc1ncccc1C(=O)OCc1ccc(Br)cc1 | -1.11%
39 | CCOc1ccc(OCc2cccc(C(=O)N(CC)CC)c2)cc1 | 0.53%
40 | COc1ccc(NC(=O)Nc2ccc3nc(C)c(C)nc3c2)cc1 | 6.7%
41 | Cc1cc(OC(=O)c2ccccc2)c([N+](=O)[O-])c(=O)[nH]1 | -2.98%
42 | Cc1cc(C(=O)COC(=O)C2CC2)c(C)n1-c1ccc(F)cc1 | -2.35%
43 | CCN1CCCC1Cn1cnc2c([nH]c3cc(OC)ccc32)c1=O (centres undefined) | 10.5%
44 | COc1cccc(N(Cc2nnc3n2CCCCC3)C(=O)Nc2ccccc2F)c1 | -3.13%

Row | SMILES | inhibition
45 | COc1ccc(/C=N/Nc2nc3ccccc3c(=O)[nH]2)cc1 | 36.7%
46 | CNC(=O)c1[nH]cnc1C(=O)N[C@@H](CC(C)C)C(=O)OC(C)(C)C | -2.24%
47 | CC(C)(C)C(=O)Nc1ccc(C(=O)N/N=C/c2ccccc2OC(=O)c2ccc(Cl)cc2Cl)cc1 | 40.8%
48 | CC1CCCCN1S(=O)(=O)c1ccc(C(=O)Nc2nnc(-c3cccs3)o2)cc1 (centres undefined) | 99.6% (active)
49 | CC1Cc2ccccc2N1C1=CC(=O)CC(C)(C)C1 (centres undefined) | 7.71%
50 | O=C(Nc1ccccc1)O/N=C1\CCCCC1c1ccc([N+](=O)[O-])cc1[N+](=O)[O-] (centres undefined) | 99.6% (active)
51 | O=C(NCc1ccco1)c1ccc(NS(=O)(=O)c2cccc([N+](=O)[O-])c2)cc1 | -9.32%
52 | CCOc1ccc(OCC)c(NC(=O)C2CCN(S(=O)(=O)c3c(C)noc3C)CC2)c1 | 26.8%
53 | CC(Nc1nc(N2CCOCC2)nc2ccccc12)c1ccccc1 (centres undefined) | 54.2% (active)
54 | Cc1cc2ccccn2c1C(=O)c1cccc(S(=O)(=O)N2CCOCC2)c1 | 15.2%
55 | CCC(C)(C(=O)Nc1ccccc1C)N(C(=O)CNC(C)=O)c1ccc(C)cc1 (centres undefined) | -4.62%
56 | Cc1cccc(-n2c(Cc3cc(=O)[nH]c(=O)[nH]3)nnc2SCC(=O)Nc2cccc(C(F)(F)F)c2)c1 | -1.75%
57 | ClC1(Cl)CC1CSc1ncn[nH]1 (centres undefined) | 3.37%
58 | Cc1cc(C)c([N+](=O)[O-])cc1-c1ccc(/C=N/NC(=O)c2nonc2N)o1 | 14.1%
59 | CN1CCN(S(=O)(=O)c2cccc(C(=O)N3CCc4ccccc43)c2)CC1 | 7%
60 | OCCNCCOc1ccc(Cl)c(Cl)c1 | 78.9% (active)
61 | CC(=O)Nc1ccc(NC(=S)NC(=O)/C=C/c2ccccc2)cc1 | -1.29%
62 | COc1ccc(NC(C)=O)cc1NC(=O)CN1CCN(c2ccccn2)CC1 | -3.06%
63 | CCOCCCN(C(=O)Cn1nnc(-c2ccc(OC)c(OC)c2)n1)C(CC)C(=O)NC1CCCC1 (centres undefined) | -1.34%
64 | O=C(COC(=O)C12CC3CC(CC(O)(C3)C1)C2)NC12CC3CC(CC(C3)C1)C2 | 17.4%
